According to PubChem BioAssay (Tox21):
Several values for one entry are separate records, joined by “and”; a condition that tells them apart may be missing. Equal values may be shown once. Results filed as inconclusive are left out. A call without a number means that no potency is given here. Activity calls are given as the source filed them. Calls come from the whole dose curve; as a rule, active = well fitted cell-killing curve with a large enough effect in the repeat runs (not every such curve was filed as active); inconclusive = weak or mixed curves, or effect the other way; inactive = no such curve, though single readings can be large or run the other way.

experiment: qHTS assay to identify small molecule antagonists of the farnesoid-X-receptor (FXR) signaling pathway - cell viability counter screen (AID 743221); settings: FXR-bla HEK293T viability, CellTiter-Glo luminescence, 16 h; series mostly up to 62.6 µM; note: nearly all actives have a fitted effect of over 50% in size
Text: National Center for Advancing Translational Sciences [NCATS]
NIH Chemical Genomics Center [NCGC]
U.S. Environmental Protection Agency [EPA]
National Institutes of Environmental Health Sciences [NIEHS]
National Toxicology Program [NTP]
U.S. Food and Drug Administration [FDA]
The farnesoid-X-receptor (FXR), a nuclear hormone receptor, is highly expressed in liver, intestine, kidney and adrenal cortex. Natural ligands of FXR are the bile acids (Cholic acid, Chenodeoxy cholic acid etc). FXR is an important regulator of diverse metabolic pathways, including the bile acid homeostasis, lipid and glucose metabolisms. FXR regulates the expression of target genes by binding either as a monomer or as a heterodimer with the retinoid X receptor (RXR). Numerous studies have reported that FXR exerts protective function during cholestasis, diabetes, liver regeneration, and cancer. To identify compounds that inhibit FXR signaling, GeneBLAzer FXR-UAS-bla HEK 293T cell line (Invitrogen, Carlsbad, CA) containing a beta-lactamase reporter gene under the control of a UAS response element was used to screen the Tox21 10K compound library. The cytotoxicity of the Tox21 compound library against the FXR-bla cell line was tested in parallel by measuring the cell viability using CellTiter-Glo assay in the same wells.
Tox21 Assay Protocol Summary:
FXR-bla cells were dispensed at 5000 cells/5uL/well in 1536-well black wall/clear bottom plates using a Multidrop Combi (Thermo Fisher Scientific, Waltham, MA) dispenser. After the assay plates were incubated at 37 C and 5% CO2 for 5 h, 23 nL of compounds dissolved in DMSO, positive controls or DMSO only was transferred to the assay plate by a Pintool station (Kalypsys, San Diego, CA), followed by addition of 1 uL Chenodeoxycholic acid (50 uM, final concentration in the wells). The assay plates were incubated at 37C for 16 h. After 1 uL of LiveBLAzerTM B/G FRET substrate was added using a Bioraptr Flying Reagent Dispenser (FRD) workstation (Beckman Coulter, Indianapolis, IN), the plates were incubated at room temperature for 2 h, and fluorescence intensity was measured by an Envision plate reader (PerkinElmer, Shelton, CT). For cell viability readout that measures cytotoxicity, 4uL/well of CellTiter-Glo reagent was added into the assay plates using a Bioraptr FRD. After 30 min incubation at room temperature, the luminescence intensity in the plates was measured using a ViewLux plate reader (PerkinElmer).
Potency is the fitted concentration of half-maximal effect.

SMILES | Potency
N#CNC#N | inactive
C1CCC2CCCCC2C1 (stereo not given) | inactive
[Cd+2].[Cl-].[Cl-] | 12.4 µM (active) and 19.5 µM (active)
CCCCCCCCCCCCCCCC[N+](C)(C)C | 23.7 µM (active) and 49 µM (active)
CC(C)OC(=O)C(O)(c1ccc(Cl)cc1)c1ccc(Cl)cc1 | inactive
CCCN(CC)CC1COC2(CCC(C(C)(C)C)CC2)O1 (stereo not given) | inactive
Clc1ccc(C(c2ccc(Cl)cc2)C(Cl)(Cl)Cl)cc1 | inactive
CCCCCCCCCCCCCCCCCCn1cc[n+](C)c1 | 34.5 µM (active)
ClC1=C(Cl)[C@]2(Cl)[C@H]3[C@H]([C@H]4C=C[C@H]3C4)[C@@]1(Cl)C2(Cl)Cl | inactive
Oc1ccc(C(c2ccc(O)cc2)(C(F)(F)F)C(F)(F)F)cc1 | inactive
COc1ccc(OC)c(CC(C)N)c1 (stereo not given) | inactive
CCOc1cc(C(C)(C)C)ccc1C1COC(c2c(F)cccc2F)=N1 (stereo not given) | 29.7 µM (active)
Clc1ccc(C(c2ccccc2Cl)C(Cl)(Cl)Cl)cc1 (stereo not given) | inactive
BrCBr | inactive
CCCCN(CCCC)C(=S)[S-].CCCCN(CCCC)C(=S)[S-].[Zn+2] | 13.8 µM (active)
O=CC(Br)(Br)Br | 24.5 µM (active)
CCCCCCCCCCCCCC[P+](CCCCCC)(CCCCCC)CCCCCC (tested in a mixture with another compound) | 6.92 µM (active)
ClC(Cl)=C(c1ccc(Cl)cc1)c1ccc(Cl)cc1 | inactive
O=C1c2ccccc2C(=O)C1C(=O)C(c1ccccc1)c1ccc(Cl)cc1 (stereo not given) | inactive
C[C@]12CC[C@H]3[C@@H](CCC4=CC(=O)CC[C@@]43C)[C@@H]1CC[C@@H]2O | inactive

SMILES | Potency
ClC1=C(Cl)C2(Cl)C3C(Cl)C(Cl)CC3C1(Cl)C2(Cl)Cl (stereo not given) | 61.6 µM (active)
Nc1ccccc1C(=O)Oc1ccc2ccccc2c1 | inactive
O=C1NCN(c2ccccc2)C12CCN(CC1COc3ccccc3O1)CC2 (stereo not given) | inactive
C[C@H]1CC[C@@H]2[C@@H](C)[C@H]3[C@H](C[C@H]4[C@@H]5CC=C6CC(O[C@@H]7O[C@H](CO)[C@H](O)[C@H](O[C@@H]8O[C@H](CO)[C@@H](O)[C@H](O)[C@H]8O)[C@H]7O[C@H]7O[C@@H](C)[C@H](O)[C@@H](O)[C@H]7O)CC[C@]6(C)[C@H]5CC[C@]34C)N2C1 (stereo not given in full) | 14.3 µM (active)
ClC(Cl)=C(Cl)Cl | inactive
Oc1cc(Cl)c(Cl)c(Cl)c1 | inactive
CS(=O)(=O)c1ccc(C(=O)C2C(=O)CCCC2=O)c([N+](=O)[O-])c1 | inactive
c1ccc2cc3c(cc2c1)-c1cccc2cccc-3c12 | inactive
CC1(C)CN=C(NN=C(/C=C/c2ccc(C(F)(F)F)cc2)/C=C/c2ccc(C(F)(F)F)cc2)NC1 | 15.5 µM (active)
O=C(O)COc1nc(Cl)c(Cl)cc1Cl | inactive
CSCCCN=C=S | inactive
CC(C)N1C(=O)N(c2ccccc2)CSC1=NC(C)(C)C | inactive
Fc1cccc(Cl)c1CCl | inactive
O=C(NC(=O)c1c(F)cccc1F)Nc1cc(Cl)c(OC(F)(F)C(F)F)c(Cl)c1 | inactive
CN(C)[C@@H]1C(=O)C(C(N)=O)=C(O)[C@@]2(O)C(=O)C3=C(O)c4c(O)ccc(Cl)c4[C@@](C)(O)[C@H]3C[C@@H]12 | inactive
O=[N+]([O-])c1cc(C(F)(F)F)c(Cl)c([N+](=O)[O-])c1Cl | 38.9 µM (active)
N#CCCSCCC#N | inactive
CCCN(CCC)c1c([N+](=O)[O-])cc(S(N)(=O)=O)cc1[N+](=O)[O-] | 52.2 µM (active)
[Cl][Sb]([Cl])[Cl] | inactive
CC(=O)[O-].[Tl+] | inactive
